Inconclusive results are not listed. The source made the active and inactive calls. Unless noted, the rule behind the calls is not given here.
Assays:
[1] = qHTS profiling of the MIPE4 collection as inhibitors of Plasmodium falciparum (3D7) proliferation (AID 743344);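 note: scaled between DMSO vehicle wells and 0.29 µM artemisinin as full inhibition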; settings: P. falciparum 3D7 in erythrocytes, SYBR Green DNA fluorescence, 72 h; at 28.5 µM unless noted
Outline: (§1)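 Parasite DNA was quantified by SYBR Green I fluorescence (ex 485, em 535 nm) after overnight lysis in saponin/Triton buffer at room temperature. Cultures at 0.3% parasitemia and 2.5% hematocrit were first exposed to compound for 72 h at 37 C; signals were normalised to artemisinin (0.29 uM) and vehicle wells.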

[2] = qHTS profiling of the MIPE4 collection as inhibitors of Plasmodium falciparum (DD2) proliferation (AID 743345); settings: P. falciparum Dd2 in erythrocytes, SYBR Green DNA, 72 h; at 28.5 µM unless noted
Outline: as §1

[3] = qHTS profiling of the MIPE4 collection as inhibitors of Plasmodium falciparum (DD2) proliferation (Rep 2) (AID 743346); settings: P. falciparum Dd2 in erythrocytes, SYBR Green DNA, 72 h; at 28.5 µM unless noted
Outline: as §1

[4] = High-throughput drug toxicity screening in the BPDCN cell line Gen2.2 (AID 1224824); settings: Gen2.2 BPDCN cells; at 45.8 µM (top of the series) unless noted;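 note: cells exposed to compounds for 48 h before reading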
Outline: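 Seed 500 exponentially growing Gen2.2 cells/well; add compounds by pin tool; incubate 48 h, 37 °C, 5% CO2; add CellTiter-Glo, 15 min RT; read luminescence. % activity vs DMSO (100%) and bortezomib (0%).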

[5] = qHTS assay for measurement of the activity of small molecule inhibitors on Zika virus induced Caspase-3 activity in human iPSC derived neural progenitor cells (hNPCs) (AID 1224857; active = well fitted curve in the direction sought with a large enough effect; an effect the other way counts as inactive or inconclusive; note: % of control where 0% means no effect; nearly all actives have a fitted effect of over 65% in size)
Outline: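 hNPCs seeded 350 cells/well, cultured 16–20 h; compounds added 1 h before ZIKV (2 FFU/cell), 37 C 6 h. Caspase-Glo 3/7 luminescence after 30 min RT; % inhibition from induction scaled to uninfected (0%) and infected (100%) wells.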

[6] = qHTS assay for measurement of the activity of small molecule inhibitors on Zika virus induced Caspase-3 activity in human astrocytoma cells (AID 1224859; active = well fitted curve in the direction sought with a large enough effect; an effect the other way counts as inactive or inconclusive;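 note: plate controls were ZIKV-infected untreated cells for no effect and uninfected cells for full effect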)
Outline: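 Luminescence read-out (Caspase-Glo 3/7, 30 min RT) of caspase activity in SNB-19 cells infected 6 h with ZIKV, 2 FFU/cell, after 1 h compound pretreatment; % inhibition from induction normalised to uninfected (0%) and infected (100%) wells.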

[7] = qHTS profiling of the MIPE4 collection as inhibitors of Plasmodium falciparum (HB3) proliferation (AID 743347);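 note: plate controls were DMSO vehicle wells for no effect and artemisinin wells for full effect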; settings: P. falciparum HB3 in erythrocytes, SYBR Green DNA, 72 h; at 28.5 µM unless noted
Outline: as §1

[8] = qHTS Screen of the MIPE 4.0 Collection Against Ewings Sarcoma (TC32) (AID 1259256; active = well fitted curve in the direction sought with a large enough effect; an effect the other way counts as inactive or inconclusive; note: nearly all actives have a fitted effect of over 45% in size; note: potency is the fitted concentration of half-maximal effect)
Outline: (§2)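 Dose series incubated 48 h with cells in RPMI plus 5% FBS, glutamine and penicillin/streptomycin; cell viability then quantified via CellTiter-Glo.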

[9] = qHTS Screen of the MIPE 4.0 Collection Against Ewings Sarcoma (TC71) (AID 1259253; active = well fitted curve in the direction sought with a large enough effect; an effect the other way counts as inactive or inconclusive;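 note: 100% = DMSO-treated cells and 0% = medium-only wells without cells; nearly all actives have a fitted effect of over 40% in size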)
Outline: as §2

[10] = qHTS assay to identify small molecule inhibitors of chordoma cells - UCH-2 (AID 1259356; active = well fitted curve in the direction sought with a large enough effect; an effect the other way counts as inactive or inconclusive; note: % is set by controls: 0 for no effect and ±100 for the full control effect)

Structure (SMILES)	parasite growth, % of DMSO control [1] [%]	parasite growth remaining, % of DMSO control (lower = more inhibition) [2] [%]	parasite growth, % of control (lower = inhibition) [3] [%]	cell viability, % of control (lower = more cytotoxic) [4] [%]	Potency [5]	Potency [6]	growth, % of control [7] [%]	Potency [8]	Potency [9]	outcome [10]
Oc1ccc(C2CCN(c3ccnc4ccccc34)CC2)cc1O	6.17	13.2	11.6	31	inactive	inactive	–	–	–	–
COC[C@@H](c1ccc(C(F)(F)F)cc1)N1CCN(C2(C)CCN(C(=O)c3c(C)ncnc3C)CC2)C[C@H]1C	31.8	84.7	21.5	7.13	inactive	inactive	28.5	–	–	–
Cn1cc(C=C2C(=O)Nc3cccnc32)c2ccccc21	42.6	82.2	–	111	inactive	inactive	2.02	inactive	–	–
Cc1cc(OCCCc2c(C(=O)O)n(Cc3cccnc3)c3c(-c4c(COc5ccc(N6CCN([S+](C)(=O)[O-])CC6)cc5)nn(C)c4C)cccc23)cc(C)c1Cl	6.87	8.65	–	62.9	inactive	inactive	5.16	23.5 µM (active)	–	–
CC(C)n1cnc2c(NCCCCCCNC(=O)OC(C)(C)C)nc(NCCO)nc21	20.1	60.6	24.8	186	inactive	inactive	–	–	–	–
CC1CCC(C(=O)N(c2cc(C#CC(C)(C)C)sc2C(=O)O)C2CCC(O)CC2)CC1 (stereo not drawn)	4.72	54.5	9.42	50.9	inactive	inactive	3.91	inactive	–	–
O=C(O)C(O)Cc1ccc(O)c(O)c1 (stereo not drawn)	102	79.5	65.6	94.8	inactive	inactive	106	inactive	–	–
CC1(C)O[C@H]2C[C@@H]3[C@H]4CCC5=CC(=O)C=C[C@]5(C)[C@@]4(F)[C@@H](O)C[C@]3(C)[C@]2(C(=O)CO)O1	–	92.5	65.2	37.9	inactive	inactive	69	–	inactive	inactive
C[C@]12CCC3c4ccc(O)cc4CCC3C1CCC2=O (stereo partly drawn)	51.9	–	54.3	54	inactive	inactive	–	6.62 µM (active)	–	–

Reference: PubChem BioAssay (NCATS)
